Shown are actives, neighbours in structure and some others; about 7.3% of the full set was active somewhere.
HCMV antiviral: blocks human cytomegalovirus replication; HFF cells, HCMV-luciferase reporter, 72 h; active compounds read low; activity change, negative = inhibition, % at 57.5 µM; 410,000 compounds, 4.5% hits; in the data active = activity change below about -60%; inconclusive = no clear call, values can overlap the other calls; inactive = above about -39%
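Cell-based, HFFs, 1000 cells/well, 16 h 37C; cpds in DMSO + HCMV-luc, MOI 1 PFU/cell; 72 h 37C; OneGlo luminescence after 5 min RT; norm. to buffer vs Salinomycin 10uM.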
VACV Venus inh: vaccinia inhibition (Venus reporter); Vaccinia virus Venus reporter expression, fluorescence; Potency, µM (top dose mostly 36.5 µM), without a hit: at the highest dose activity change, negative = inhibition, hits mostly inhibitors; 330,000 compounds, 0.46% hits; calls by dose curve; tested in A549 cells; also: potency is read from the fitted curve at half-maximal effect; nearly all actives have a fitted effect of over 30% in size
FMDV antiviral: blocks foot and mouth disease virus; FMDV antiviral cell-based qHTS; Potency, µM (top dose mostly 57.9 µM), for the others: top-dose activity change, negative = inhibition, most hits filed as inhibitors; 410,000 compounds, 1.2% hits; calls by dose curve; tested in HEK293T cells; also: read-out not given here; potency is read from the fitted curve at half-maximal effect; nearly all actives have a fitted effect of over 45% in size
Vaccinia mCherry: inhibitors of vaccinia virus infection (mCherry reporter signal) | AID 720579 | Potency, µM (top dose mostly 36.5 µM), without a hit: at the top dose activity change, negative = inhibition, most hits filed as inhibitors | 310,000 compounds, 0.63% hits | Vaccinia virus mCherry reporter infection, fluorescence; calls by dose curve; tested in A549 cells; also: potency is read from the fitted curve at half-maximal effect; nearly all actives have a fitted effect of over 35% in size
HCV inhibitor: blocks hepatitis C virus; 340,000 compounds, 3.4% hits; Huh7.5.1 HCVcc-Cre infection, luciferase reporter, 44 h; Potency, µM (top dose mostly 41.8 µM), for inactives: top-dose activity change, negative = inhibition, usual class: inhibitors; AID 651820; active = well fitted inhibition curve with a large enough effect; inconclusive = small, poorly fitted or top-dose-only effect, or another doubt; inactive = no such curve, though single readings can be large or run the other way; also: potency is read from the fitted curve at half-maximal effect
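Infectious HCV cell culture screen: compound-treated cells (1,000/well, pre-plated 4 h) are infected with HCVcc-Cre at roughly 0.5 moi and grown 44 h. Infection is quantified by luciferase signal after 15 min substrate incubation at room temperature.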
Starred values were filed as active, the others as inactive; [ ] = another dose, or the depositor's remark. % is scaled to controls: 0 for no effect and ±100 for the full control effect.

Results for CCN(CC)CCN1CCn2c3c(c4cc(C)ccc42)CCCC31 (configuration not stated) ?
HCMV antiviral: inconclusive; FMDV antiviral: -15.3%; HCV inhibitor: 8.91µM*

What do the screens show for `CCOc1ccc(OCc2ccc(C(=O)NCc3ccncc3)o2)cc1`?
HCMV antiviral: 1.6; VACV Venus inh: -16.6%; Vaccinia mCherry: inactive; HCV inhibitor: 7.08µM*

What do the screens show for `Nc1ncnc2c1ncn2[C@@H]1O[C@H](CO)[C@@H](O)[C@@H]1O`?
HCMV antiviral: 55.1; VACV Venus inh: -22.8%; FMDV antiviral: -5.2%; Vaccinia mCherry: inconclusive; HCV inhibitor: 11.2%

What do the screens show for `CCN1CCN(C(=O)c2ccc3c(c2)c(C)c(C)n3Cc2ccccc2)CC1`?
HCMV antiviral: -17.5; VACV Venus inh: -22.5%; FMDV antiviral: 1.1%; Vaccinia mCherry: -1.9%; HCV inhibitor: -1.9%

Results for CCc1ccc(CN(Cc2cn[nH]c2-c2ccc(OC)cc2)C(=O)Nc2ccc(C)c(F)c2)cc1 ?
HCMV antiviral: -21.8; VACV Venus inh: inconclusive; FMDV antiviral: inconclusive; Vaccinia mCherry: -19.6%

Results for COc1ccc(NC(=O)CCCSc2ccccc2)cc1S(N)(=O)=O ?
HCMV antiviral: inconclusive; VACV Venus inh: -0.9%; FMDV antiviral: 26.9%; Vaccinia mCherry: inactive; HCV inhibitor: -4.7%

What do the screens show for `Cc1nn2c(=O)cc(COC(=O)c3ccc(NC(=O)C4CCCCC4)cc3)nc2s1`?
HCMV antiviral: -64.6*; VACV Venus inh: inconclusive; FMDV antiviral: 11.2µM*; Vaccinia mCherry: -41.2%

How did O=C(CCC1N=C2c3ccccc3N=C(SCc3cccc(Cl)c3)N2C1=O)N1CCN(c2ccccc2)CC1 (configuration not stated) do in these assays?
HCMV antiviral: -34.7; VACV Venus inh: inconclusive; FMDV antiviral: inconclusive; Vaccinia mCherry: 8.91µM*

How did CCOC(=O)C1(Cc2ccccc2C(F)(F)F)CCN(Cc2ccc(COC)o2)CC1 do in these assays?
HCMV antiviral: inconclusive; VACV Venus inh: -8.9%; FMDV antiviral: inconclusive; Vaccinia mCherry: -23.7%; HCV inhibitor: 8.91µM*

Results for CCCc1nnc2c(N(C)S(=O)(=O)c3ccc(C)cc3)nc3ccccc3n12 ?
HCMV antiviral: -69.4*; VACV Venus inh: -12.6%; FMDV antiviral: -9.5%; Vaccinia mCherry: inactive; HCV inhibitor: 11.2%

How did COC(=O)N/N=C/c1sc(N2CCCCC2)nc1-c1cccs1 do in these assays?
HCMV antiviral: -67.9*; VACV Venus inh: -15.8%; FMDV antiviral: 0.1%; Vaccinia mCherry: -3.2%; HCV inhibitor: inconclusive

What do the screens show for `COc1cc(C2NC(=O)NC(C)=C2C(=O)Nc2cc(C)cc(C)c2)ccc1O` (configuration not stated)?
HCMV antiviral: 5.9; VACV Venus inh: -3.9%; FMDV antiviral: 4.4%; Vaccinia mCherry: -2.4%

What do the screens show for `C(=C1c2ccccc2Oc2ccccc21)c1ccccc1`?
VACV Venus inh: -9.3%; Vaccinia mCherry: -13.2%

What do the screens show for `COc1ccc(C2=C/C(=C\c3ccc(OC(C)=O)cc3)C(=O)O2)cc1`?
HCMV antiviral: 23.7; VACV Venus inh: -15.7%; FMDV antiviral: -4.2%; Vaccinia mCherry: -5.4%; HCV inhibitor: -1.9%

How did Cn1nnnc1SCCCNCc1ccccc1OCc1ccccc1Cl do in these assays?
HCMV antiviral: -63.3*; VACV Venus inh: -20.5%[7.34 µM]; FMDV antiviral: -29.2%; Vaccinia mCherry: -17.5%[7.34 µM]

What do the screens show for `Cc1nnc(NC(=O)c2nc(SCc3ccccc3F)ncc2Cl)s1`?
HCMV antiviral: 30.9; VACV Venus inh: -1.4%; FMDV antiviral: -23.5%; Vaccinia mCherry: -5.8%

How did CCc1ccc(OCC(=O)N/N=C(\C)c2ccc(O)cc2O)cc1 do in these assays?
HCMV antiviral: -6.0; VACV Venus inh: -8.9%; FMDV antiviral: -0.5%; Vaccinia mCherry: inconclusive; HCV inhibitor: 11.2µM*

What do the screens show for `Cc1cccc(NC(=O)c2ccc(N(Cc3ccccc3)S(C)(=O)=O)cc2)c1`?
HCMV antiviral: -66.0*; VACV Venus inh: 2.0%; FMDV antiviral: 22.4µM*; Vaccinia mCherry: -16.7%

How did CCc1ccc(CN(C)CC(=O)Nc2ccc(S(=O)(=O)N3CCOCC3)cc2)cc1 do in these assays?
HCMV antiviral: 0.0; FMDV antiviral: -25.2%; HCV inhibitor: -16.2%
